# The supplement of paper PMC8728848
# Only a selection was taken, and the strongest signals are over-represented in it overall.
# B1: Epa1 (Candida glabrata) (protein)
# chain: MGSSHHHHHHSSGLVPRGSHMTSSNDISLASKDPTTFPLGCSPDITTPKKGLSMELYSYDFRKKGSYPCWDAAYLDPNYPRTGYKSHRLLAKVDGVTGNINFYYHATKGCTPQLGHLPASYNYPKPLTMTNFTMLLYGYFRPKVTGFHTFTISADDLLFVNFGAGNAFDCCRRDSSADHFGNYQAYAIWGSKTAKDELTVHLDAGVYYPIRLFYNNREYDGALSFTFKTESNENTVSDFSEYFFSLDDTEEGCPGLISYD
# Tests used:
# Assay in all cases: glycan array binding signal (z-score within array); higher = stronger binding
# Conditions in all cases: glycan notation: IUPAC condensed, linker removed
# Fuc(a1-2)Gal = biological target: Fuc(a1-2)Gal
# Summary of the method: (§1)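 Columns mapping to the same glycan were averaged after glycan names were converted to IUPAC-condensed notation. The data come from 3228 arrays in the Consortium for Functional Glycomics database, limited to those with an available protein sequence. Binding is reported as a within-array Z-score averaged across arrays of one protein sequence and across linkers.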
# Fuc(a1-2)Gal(b1-3)GalNAc = biological target: Fuc(a1-2)Gal(b1-3)GalNAc
# Summary of the method: as §1
# [1] = biological target: Fuc(a1-2)Gal(b1-4)GlcNAc(b1-2)Man(a1-3)[Fuc(a1-2)Gal(b1-4)GlcNAc(b1-2)Man(a1-6)]Man(b1-4)GlcNAc(b1-4)[Fuc(a1-6)]GlcNAc
# Summary of the method: as §1
# Fuc(a1-2)[Gal(a1-3)]Gal = biological target: Fuc(a1-2)[Gal(a1-3)]Gal
# Summary of the method: as §1
# [2] = biological target: Fuc(a1-2)[Gal(a1-3)]Gal(b1-3)GlcNAc(b1-2)Man(a1-3)[Fuc(a1-2)[Gal(a1-3)]Gal(b1-3)GlcNAc(b1-2)Man(a1-6)]Man(b1-4)GlcNAc(b1-4)GlcNAc
# Summary of the method: as §1
# [3] = biological target: Fuc(a1-2)[GalNAc(a1-4)]Gal(b1-4)GlcNAc
# Summary of the method: as §1
# Gal(b1-3)Gal = biological target: Gal(b1-3)Gal
# Summary of the method: as §1
# Gal(b1-3)Gal(b1-4)GlcNAc = biological target: Gal(b1-3)Gal(b1-4)GlcNAc
# Summary of the method: as §1
# Gal(b1-3)GalNAc = biological target: Gal(b1-3)GalNAc
# Summary of the method: as §1
# Gal(b1-3)GalNAc(b1-3)Gal = biological target: Gal(b1-3)GalNAc(b1-3)Gal
# Summary of the method: as §1
# [4] = biological target: Gal(b1-3)GalNAc(b1-4)Gal(b1-4)Glc
# Summary of the method: as §1
# [5] = biological target: Gal(b1-3)GalNAc(b1-4)[Neu5Ac(a2-3)]Gal(b1-4)Glc
# Summary of the method: as §1
# [6] = biological target: Gal(b1-3)GlcNAc(b1-2)Man(a1-3)[GlcNAc(b1-4)][Gal(b1-3)GlcNAc(b1-2)Man(a1-6)]Man(b1-4)GlcNAc(b1-4)GlcNAc
# Summary of the method: as §1
# [7] = biological target: Gal(b1-3)[Neu5Ac(a2-6)]GalNAc
# Summary of the method: as §1
# [8] = biological target: Gal(b1-3)[Neu5Ac(a2-6)]GlcNAc(b1-4)Gal(b1-4)Glc
# Summary of the method: as §1
# [9] = biological target: Gal(b1-4)GalNAc(a1-3)[Fuc(a1-2)]Gal(b1-4)GlcNAc
# Summary of the method: as §1
# Gal(b1-4)Glc6S = biological target: Gal(b1-4)Glc6S
# Summary of the method: as §1
# [10] = biological target: Gal(b1-4)GlcNAc(b1-2)Man(a1-6)[Man(a1-3)]Man(b1-4)GlcNAc(b1-4)GlcNAc
# Summary of the method: as §1
# [11] = biological target: Gal(b1-4)GlcNAc(b1-3)Gal(b1-3)GlcNAc
# Summary of the method: as §1
# [12] = biological target: Gal(b1-4)GlcNAc(b1-3)Gal(b1-4)Glc
# Summary of the method: as §1
# [13] = biological target: Gal(b1-4)GlcNAc(b1-3)Gal(b1-4)GlcNAc(b1-2)[Gal(b1-4)GlcNAc(b1-3)Gal(b1-4)GlcNAc(b1-6)]Man(a1-6)[Gal(b1-4)GlcNAc(b1-3)Gal(b1-4)GlcNAc(b1-2)Man(a1-3)]Man(b1-4)GlcNAc(b1-4)[Fuc(a1-6)]GlcNAc
# Summary of the method: as §1
# [14] = biological target: Gal(b1-4)GlcNAc(b1-3)Gal(b1-4)GlcNAc(b1-3)Gal(b1-4)GlcNAc(b1-2)[Gal(b1-4)GlcNAc(b1-3)Gal(b1-4)GlcNAc(b1-3)Gal(b1-4)GlcNAc(b1-6)]Man(a1-6)[Gal(b1-4)GlcNAc(b1-3)Gal(b1-4)GlcNAc(b1-3)Gal(b1-4)GlcNAc(b1-2)Man(a1-3)]Man(b1-4)GlcNAc(b1-4)[Fuc(a1-6)]GlcNAc
# Summary of the method: as §1
# [15] = biological target: Gal(b1-4)GlcNAc(b1-6)Gal(b1-4)GlcNAc
# Summary of the method: as §1
# [16] = biological target: Gal(b1-4)GlcNAc(b1-6)[Gal(b1-3)]GalNAc
# Summary of the method: as §1
# Gal(b1-6)Gal = biological target: Gal(b1-6)Gal
# Summary of the method: as §1
# Gal3S(b1-4)GlcNAc = biological target: Gal3S(b1-4)GlcNAc
# Summary of the method: as §1
# [17] = biological target: Gal3S(b1-4)[Fuc(a1-3)]GlcNAc6S
# Summary of the method: as §1
# Gal6P(b1-4)GlcNAc = biological target: Gal6P(b1-4)GlcNAc
# Summary of the method: as §1
# Gal6S(b1-3)GlcNAc6S = biological target: Gal6S(b1-3)GlcNAc6S
# Summary of the method: as §1
# [18] = biological target: GalNAc(a1-3)GalNAc(b1-3)Gal(a1-4)Gal(b1-4)GlcNAc
# Summary of the method: as §1
binder,measurement,setting,value
B1,glycan array binding signal (z-score),Fuc(a1-2)Gal,-0.506
same,glycan array binding signal (z-score),Fuc(a1-2)Gal(b1-3)GalNAc,-0.25
same,glycan array binding signal (z-score),[1],-0.2
same,glycan array binding signal (z-score),Fuc(a1-2)[Gal(a1-3)]Gal,-0.213
same,glycan array binding signal (z-score),[2],-0.325
same,glycan array binding signal (z-score),[3],-0.299
same,glycan array binding signal (z-score),Gal(b1-3)Gal,3.63
same,glycan array binding signal (z-score),Gal(b1-3)Gal(b1-4)GlcNAc,8.5
same,glycan array binding signal (z-score),Gal(b1-3)GalNAc,3.51
same,glycan array binding signal (z-score),Gal(b1-3)GalNAc(b1-3)Gal,6.23
same,glycan array binding signal (z-score),[4],9.89
same,glycan array binding signal (z-score),[5],4.04
same,glycan array binding signal (z-score),[6],0.171
same,glycan array binding signal (z-score),[7],4.22
same,glycan array binding signal (z-score),[8],-0.213
same,glycan array binding signal (z-score),[9],-0.197
same,glycan array binding signal (z-score),Gal(b1-4)Glc6S,0.304
same,glycan array binding signal (z-score),[10],-0.169
same,glycan array binding signal (z-score),[11],-0.155
same,glycan array binding signal (z-score),[12],0.551
same,glycan array binding signal (z-score),[13],3.08
same,glycan array binding signal (z-score),[14],3.06
same,glycan array binding signal (z-score),[15],3.12
same,glycan array binding signal (z-score),[16],4.02
same,glycan array binding signal (z-score),Gal(b1-6)Gal,0.429
same,glycan array binding signal (z-score),Gal3S(b1-4)GlcNAc,-0.442
same,glycan array binding signal (z-score),[17],-0.394
same,glycan array binding signal (z-score),Gal6P(b1-4)GlcNAc,-0.272
same,glycan array binding signal (z-score),Gal6S(b1-3)GlcNAc6S,-0.014
same,glycan array binding signal (z-score),[18],-0.312
